# D1 antagonist: blocks dopamine activation of the human D1 receptor | HEK293 TREx D1 cells, calcium flux, dopamine EC80; active compounds read low | hit rate 3.2% among 360,000 | P21728 | activity change, negative = inhibition, % at 10 µM | AID 504652; in the data active = activity change below about -30%; also: % is scaled to controls: 0 for no effect and ±100 for the full control effect
# Target sequence (P21728 whole entry, looked up): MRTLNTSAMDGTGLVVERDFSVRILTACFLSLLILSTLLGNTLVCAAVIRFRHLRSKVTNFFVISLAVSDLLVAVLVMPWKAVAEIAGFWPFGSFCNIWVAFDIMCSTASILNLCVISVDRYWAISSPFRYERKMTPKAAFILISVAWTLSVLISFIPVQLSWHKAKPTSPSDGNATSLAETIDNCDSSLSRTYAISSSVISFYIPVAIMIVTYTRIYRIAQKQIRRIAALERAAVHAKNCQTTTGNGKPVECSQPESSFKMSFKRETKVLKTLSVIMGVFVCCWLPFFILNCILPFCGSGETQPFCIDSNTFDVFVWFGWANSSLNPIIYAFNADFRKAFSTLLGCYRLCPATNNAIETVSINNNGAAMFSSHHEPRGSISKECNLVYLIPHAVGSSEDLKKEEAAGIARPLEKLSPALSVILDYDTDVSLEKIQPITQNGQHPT
#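 Compound effects on dopamine-evoked calcium signalling were measured in tetracycline-induced HEK293 Trex D1 cells. Dopamine at EC80 followed a 180 s compound pre-read, and fluorescence was tracked kinetically for 180 s more.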
# D1 PAM: human D1 dopamine receptor positive modulation; HEK293 TREx D1 cells, calcium flux, dopamine EC20 potentiation; hit rate 0.036% among 360,000; P21728; potentiation, % at 10 µM; in the data active = potentiation above about 30%; also: 0% is about no effect
# D1 ag: activates the human D1 dopamine receptor. AID 504660. P21728. HEK293 T-REx D1 cells, calcium flux, agonist mode. activation, % at 2 µM. hit rate 1% among 360,000; also: 0% is about no effect
#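 Tetracycline-induced HEK293 TREx D1 cells, force-coupled to calcium signalling, were dye-loaded with a no-wash calcium kit. Compound was pin-added after a 10 s baseline. Fluorescence was read kinetically at 1 cycle/s for 180 s, with calcium rises flagged as agonism.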
# TRHR PAM: allosteric enhancers of human TRH receptor. hit rate 0.66% among 360,000. TRHR cells, fluo-8 calcium fluorescence, EC20 TRH enhancement. P34981. enhancement, % at 2 µM; in the data active = enhancement above about 30%; also: 0% is about no effect
#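 Enhancer read-out: after compound pinning and an initial kinetic agonist-mode read, an EC20 of TRH (10 nM final) was injected and fluo-8 calcium signal (Ex 480/Em 530) followed at 1 s/cycle for 100 cycles in TRHR-expressing cells.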
# TRHR ag: agonists of human TRH receptor; P34981; TRHR cells, calcium flux fluo-8, FDSS agonist mode; activation, % at 2 µM; hit rate 0.18% among 360,000; AID 493084; also: 0% is about no effect
#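 TRHR-expressing cells loaded with fluo-8 calcium dye; 23 nL library compound pin-transferred, kinetic FDSS fluorescence (Ex 480/Em 530) recorded about 180 s for agonist-induced calcium release, before a 10 nM TRH EC20 addition for potentiator mode.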
# * = called active by the depositor; nt = no result given; ! = repeats disagree. Most compounds without a hit are left out; they make up all but 4.6% or so of the library. Rule as the data show it, unless noted: active = activation above about 30%; inactive = the rest.
SMILES,D1 antagonist,D1 PAM,D1 ag,TRHR PAM,TRHR ag
COc1ccc(CCNC(=O)c2ccc3c(c2)NC(=O)CS3)cc1OC,-33*,-1,1,2,0
Cc1ccccc1NC1=C/C(=N\S(=O)(=O)c2cccs2)c2ccccc2C1=O,11,-2,1,-9,0
CNC(=O)c1cc2cc(OC)ccc2oc1=O,0,3,0,0,1
CCN(C(=O)Cn1c(=O)oc2cc(S(=O)(=O)N3CCCCCC3)ccc21)c1cccc(C)c1,-3,0,1,-9,-1
Cc1ccccc1-n1nc(CO)c(C(=O)NCC(c2ccccc2)c2ccccc2)n1,-6,-2,7,1,0
COc1ccc(S(=O)(=O)NCCc2cn3ccsc3n2)cc1,-45*,-4,1,-3,0
CCn1c(=O)c([N+](=O)[O-])c(NCCc2ccccc2)c2ccccc21,-52*,-2,5,11,0
CC(CCc1ccc(O)cc1)NCc1ccc(Br)cc1 (stereo not given),7,-12,31*,0,0
N#C/C(=N/Nc1ccc(OC(F)(F)F)cc1)C(N)=S,-30*,-4,40*,-7,4
Cc1ccc(-c2nnc(SCC(=O)c3ccc(Cl)cc3)n2-c2ccccc2)cc1,2,4,5,8,0
CC(=O)Nc1ccc(S(=O)(=O)NNC(=O)COc2ccc(Cl)cc2Cl)cc1,1,4,2,-2,0
COc1c(Cl)cc(Cl)cc1C(=O)Nc1ccc(CN2CCCCC2)cc1,0,0,31*,10,-2
CC1CC1C(=O)OCc1cc(=O)n2cc(Br)ccc2n1 (stereo not given),-9,9,2,34*,0
CSc1nccc(Oc2cccc(C#N)c2)n1,-33*,-10,2,0,-1
O=C(OCc1ccco1)c1ccc2c(c1)N(Cc1cccc(F)c1)C(=O)c1ccccc1S2,5,-1,7,-3,1
O=C(N/N=C/c1ccc(OC(=O)c2ccccc2Cl)cc1)c1ccccn1,-15,3,1,31*,0
O=C(COc1ccccc1Cl)N1CCc2ccccc2C1,10,1,2,-5,0
CCOC(=O)/C(=C/C=C1\Sc2cc(C)c(C)cc2N1CC)C(C)=O,-12,9,349*,21,249*
O=C(CN1C(=O)NC2(CCCCC2)C1=O)Nc1ccc(F)cc1,11,-3,2,4,0
O=C(Cn1c(SCc2ccccc2)nc2ccccc21)N1CCOCC1,-18,1,6,2,0
CCCc1n[nH]c2c1C(=O)CC(C)(C)C2,9,33*,2,14,0
CC(=O)Nc1cc(C(F)(F)F)ccc1Oc1cccc(Br)c1,-5,-12,30*,3,-1
COc1ccc(CNC(=O)c2sc3nc4n(c(=O)c3c2C)CCCC4)cc1,-3,-3,71*,-2,23
CC(C)c1ccc(CNCCSc2nnnn2-c2ccccc2)cc1,10,6,56*,6,0
CC(=O)c1ccc(NC(=O)CSc2nnc(Cn3cnc4ccccc43)o2)cc1,-2,-2,0,-3,-1
SMILES,D1 antagonist,D1 PAM,D1 ag,TRHR PAM,TRHR ag
CCCN(CCC)C(=O)Cn1c(=O)n(-c2ccc(Cl)c(Cl)c2)c(=O)c2c(C)c(C(=O)N(C)C)sc21,9,0,0,-9,0
CCCn1c(SCC(=O)c2ccc3c(c2)OCCO3)nnc1-c1ccco1,-36*,3,4,4,0
OCCNc1nc(NCCC2=CCCCC2)nc(N2CCOCC2)n1,-54*,-12,1,4,0
CCOc1cccc(-c2c(C(=O)N/N=C/c3ccsc3)nnn2-c2nonc2N)c1,45,30,72*,29,3
CC(=O)Nc1ccc(S(=O)(=O)NNC(=O)COc2ccc(C)cc2)cc1,-33*,-19,0,0,0
CC1(C)Cc2cccc(C(=O)Nc3ccc(Cl)cc3)c2O1,-34*,-4,4,7,0
CC1CCN(C(=O)c2cccc(NC(=O)c3nsc4ccccc34)c2)CC1,1,4,3,-4,0
O=C(CNC(=O)c1ccc(Br)o1)Nc1ccncc1,-64*,-4,0,-1,0
CS(=O)(=O)c1cccc(-c2nnc(NC(=O)CCS(=O)(=O)c3ccccc3)o2)c1,2,-5,1,-5,0
COC(=O)c1ccc(NC(=O)c2c(NCc3ccc(OC)c(OC)c3)sc3c2CCCC3)cc1,3,-9,2,-2,0
O=[N+]([O-])c1cccc(S(=O)(=O)N2CCN(S(=O)(=O)c3ccc4c(c3)OCCO4)CC2)c1,-5,5,1,1,-1
O=C(Nc1ccc(OC(F)(F)F)cc1)Nc1cccc([N+](=O)[O-])c1,-47*,-15,30*,-1,3
COc1ccc(C(=O)C(CCC(CNC(C)(C)C)C(=O)c2ccc(OC)cc2)CNC(C)(C)C)cc1 (stereo not given),-37*,-11,16,-10,2
O=C(NNC1=NS(=O)(=O)c2ccccc21)c1ccc(Cl)cc1,-25,-9,0,3,0
CCCCN(C)C(=O)c1cn(CC)c2ccc(S(=O)(=O)N(C)C)cc2c1=O,-31*,nt,3,0,0
O=S(=O)(Nc1nc2ccccc2nc1Nc1ccc(N2CCOCC2)cc1)c1cc(Cl)ccc1Cl,-50*,-8,15,-4,0
CCOC(=O)C1=C(COC(=O)/C=C/c2cc(OC)c(OC)c(OC)c2)NC(=O)NC1C (stereo not given),-39*,-5,1,0,0
Cc1ccc(Cn2c(SCCN3CCCCC3)nc3c2c(=O)[nH]c(=O)n3C)cc1,-43*,-3,-1,22,0
COc1ccccc1N1CCN(Cc2ccc(-c3ccccc3[N+](=O)[O-])o2)CC1,-74*,-9,2,-3,0
COc1cc([N+](=O)[O-])c2ncccc2c1,-11,4,-1,0,-1
Cc1ccc2cn[nH]c2c1NC(N)=S,-36*,-7,0,2,0
CCOc1cc(C)c(C(C)C)cc1S(=O)(=O)N1CCN(C)CC1,-2,11,2,-6,1
O=C(NCc1ccc(F)cc1)c1ccc(NC(=O)N2CC3CCCN3c3ccccc32)cc1 (stereo not given),3,-3,-1,3,-1
COc1ccc(N2CCN(C(=O)Cn3cnc4nc5c(cc4c3=O)CCCC5)CC2)cc1,-31*,-4,4,5,-1
CCCCC(CC)CNC(=O)c1ccc2c(=O)n(CCOC)c(=O)[nH]c2c1 (stereo not given),-4,5,3,-1,1

# Assay outcomes (PubChem BioAssay)
